This note sets out measurements from PubChem BioAssay AID624202 (National Center for Advancing Translational Sciences (NCATS), 2012).

Each structure is given as a SMILES string. The campaign covered roughly 380,000 compounds. About 4,000 (1.1%) were called active. Entries that show only a call come without a potency. Inconclusive results (about 3%) are left out. Calls follow the shape of the dose curve; as a rule, active = well fitted activation curve with a large enough effect; inconclusive = small, poorly fitted or top-dose-only effect; inactive = no such curve, though single readings can be large or run the other way. Only a selection was taken, and actives are over-represented in it overall.
Potency is read from the fitted curve at half-maximal effect.

The assay in a line: qHTS Assay to Identify Small Molecule Activators of BRCA1 Expression. Also: nearly all actives have a fitted effect of over 80% in size. Conditions: MCF7-BRCA1-FFLuc reporter, luminescence, 48 h; series mostly up to 46.1 µM. The gist of the method:
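MCF7-BRCA1-FFLuc, 2000 cells/well; 2 h attach, 37 °C/5% CO2; compound 48 h; luciferase substrate 15 min; luminescence end-point. Norm. to genistein 10 microM max activation and DMSO; concentration-response curves fitted.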
(In general: Quantitative high-throughput screening tests each substance at several concentrations.)
As to `O=C(Cn1c(=O)n(Cc2ccccc2)c(=O)c2sc3ccccc3c21)Nc1ccccc1F`, the Potency result was “inactive”.
The value for `COc1ccccc1C(=O)Nn1cnnc1` was “inactive”; that for `Cc1ccc(C)c(N2CCN(C(=O)CCc3nc(-c4cccc(C(F)(F)F)c4)no3)CC2)c1` was “inactive”.
The result for `Cc1cccc(-c2nnc(SC(C)C(=O)Nc3ccccc3)n2C)c1` (stereo not drawn) reads “inactive”.
In the case of `Cc1cc2oc3ccc(NCCC4CCCN4C)cc3c(=O)c2cc1C` (stereo not drawn), the Potency entry was “inactive”.
The result for `COCCN(C(=O)c1ccco1)c1nnc(-c2ccc(OC)cc2)s1` reads 7.08 µM (active).
The result for `CSc1ccccc1NC(=O)c1cc(C2CC2)on1` reads “inactive”; that for `CC(=O)NN=C(C)c1ccc(NC(=O)C2CC2)cc1`, “inactive”.
The result for `O=C(Nc1cnn(Cc2ccc(Cl)cc2)c1)C1CCCC1` reads “inactive”; that for `Cc1cc(C)cc(NC(=O)Cn2c(=O)c3ccccc3n3nncc23)c1`, “inactive”; that for `C/C(=N/NS(=O)(=O)c1ccccc1)c1ccc(NC(=O)C(F)(F)F)cc1`, “inactive”.
For the compound `Cc1cc(NC(=O)c2ccc(-c3ccc(Cl)cc3)o2)cc(-c2nc3ncccc3o2)c1O`, the Potency entry was “inactive”.
The result for `CSCCC(NC(=O)c1ccco1)C(=O)Nc1cc(C)ccn1` (stereo not drawn) reads “inactive”; that for `O=C(Nc1ccc2nc(SCCOc3ccccc3Cl)sc2c1)c1ccco1`, “inactive”.
On to `CN(c1ccc(C(=O)N2CCc3ccccc3C2)cc1)S(C)(=O)=O`, for which the Potency entry was “inactive”.
The value for `CSc1nc2ccc(NC(=O)c3c(F)cccc3F)cc2s1` was 5.62 µM (active).
The value for `O=C(Nc1cc(-c2nc3ccccc3o2)ccc1Cl)c1cc([N+](=O)[O-])ccc1N1CCOCC1` was “inactive”.
For the compound `COc1cc(OC)c(/C=C/c2ccnc3ccccc23)c(OC)c1`, the Potency entry was “inactive”.
The result for `CCN1C(=O)/C(=C2\SC(N3CCCCC3)=NC2=O)c2ccccc21` reads 10 µM (active); that for `CCCCCn1c(CCCNC(=O)c2ccccc2OC)nc2ccccc21`, “inactive”; that for `COc1cc2[nH]c(=O)n(Cc3ccc(C(=O)NCc4ccc(C)cc4)cc3)c(=O)c2cc1OC`, “inactive”.
The value for `Cc1nn(C)cc1C(=O)NNC(=S)Nc1ccc(Cl)cc1` was “inactive”; that for `COc1ccc(-c2[nH]c3c(c2-c2c(-n4cccc4)n(C)c(=O)n(C)c2=O)c(=O)n(C)c(=O)n3C)cc1` was “inactive”; that for `SCc1nc2ccc(Cl)cc2[nH]1` was “inactive”.
The value for `O=C(CCC(=O)c1cccs1)NC1CCCCCC1` was “inactive”; that for `CCOc1ccc(CCNC(=O)c2c(C)oc3ncn(C)c(=O)c23)cc1` was “inactive”; that for `COc1c(Cl)cc(Cl)cc1C(=O)Nc1cccc2cccnc12` was “inactive”.
With `CCCCOC(=O)CSc1ncnc2sc3c(c12)CCC(C)C3` (stereo not drawn), the Potency entry was “inactive”.
As for `CN(C(=O)c1ccccn1)c1nnc(-c2ccccn2)s1`, the Potency was 11.2 µM (active).
The result for `COc1ccc(-c2onc3ccc(C(C)=O)cc23)cc1` reads 8.91 µM (active).
The value for `Cc1nc2c(-c3ccccc3)c(C)nn2c(C)c1CCC(=O)NCCc1ccccc1` was “inactive”; that for `CSc1n[nH]c(-c2ccco2)n1` was “inactive”; that for `CC(=O)C1=C(C)NC(=O)NC1c1ccc2c(c1)OCO2` (stereo not drawn) was “inactive”.
The value for `NC1=NC(c2cc(F)cc(F)c2)n2c(nc3ccccc32)N1` (stereo not drawn) was “inactive”; that for `COc1ccc(-c2nc(=N)sn2-c2ccccc2)cc1` was “inactive”.
`O=C(Nc1ccccc1)c1ccccc1OCc1ccccc1`: the Potency entry was “inactive”.
The value for `Cc1ccc(C(=O)OC(C)CN2CCOCC2)cc1` (stereo not drawn) was “inactive”; that for `CCOC(=O)CNc1nc(Cl)nc(Nc2ccc(OC)cc2OC)n1` was “inactive”; that for `COc1cccc(OCc2cc(C(=O)N3CCN(C(=O)c4ccco4)CC3)no2)c1` was 11.2 µM (active).
The result for `N/C(=N\OC(=O)CCC1CCCCC1)c1ccccn1` reads 7.94 µM (active).
The result for `O=C(C=CC(=O)Nc1ccc(F)cc1F)Nc1ccc(F)cc1F` reads “inactive”; that for `CCN(CC)S(=O)(=O)c1ccc2c(c1)c(=O)c(C(=O)N1CCN(c3cccc(Cl)c3)CC1)cn2C`, “inactive”.
As for `O=C(NCCN1CCCC(O)C1)c1cc(COc2c(F)cccc2F)on1` (stereo not drawn), the Potency entry is “inactive”.
The value for `COCCCN1C(=O)c2ccc(C(=O)Nc3ccc(OC)cc3OC)cc2C1=O` was “inactive”; that for `CCOc1ccc(NC(=O)c2ccc(NC(=O)CN3C(=O)C(=O)N(CC(C)C)C3=O)cc2)cc1` was “inactive”; that for `Cc1ccnc(NC(=O)CCC(=O)N(CC(=O)NCc2ccccc2)Cc2ccco2)c1` was “inactive”.
Regarding `CCc1ccc(NC(=O)Nc2ccncc2)cc1`, the Potency was 10 µM (active).
The result for `O=C(Nc1cccc(F)c1)[C@@H]1CCCN1` reads “inactive”; that for `O=C(COC(=O)c1ccco1)Nc1ccc(Cl)cn1`, “inactive”.
The value for `COc1ccc(Cl)cc1C(=O)Nc1ccc(N(C)C(C)=O)cc1` was “inactive”; that for `COC(=O)c1sccc1N/N=C(\C)c1ccc(F)c(Cl)c1` was “inactive”; that for `Cc1ccc(Cc2nc(-c3cccc(C)c3)no2)cc1` was 7.94 µM (active).
The value for `CCOc1ccc(C(=O)CCC(=O)NC2=NCCS2)cc1` was “inactive”; that for `O=C(Nc1ccc([N+](=O)[O-])cc1)c1cnn2c1NC(=C1CC1)C=C2C(F)F` was “inactive”.
In the case of `O=C(O)C1=C/C(=C/C=[N+]2c3cc(O)c(O[C@H]4OC(CO)[C@@H](O)[C@@H](O)[C@@H]4O)cc3C[C@@H]2C(=O)[O-])C[C@H](C(=O)O)N1` (stereo partly drawn), the Potency entry is “inactive”.
The value for `CC(=O)Nc1cccc(/C(C)=N/NC(=O)c2c(-c3ccccc3Cl)noc2C)c1` was “inactive”; that for `CCN(c1cccc(C)c1)S(=O)(=O)c1ccc(-c2coc(C)n2)cc1` was “inactive”; that for `CC1=C(C(=O)Nc2ccccc2)C(c2ccc(C)cc2)n2nc(SCc3ccccc3C)nc2N1` (stereo not drawn) was “inactive”.
In the case of `Cc1ccc(NC(=O)Nc2cccnc2)cc1`, the Potency was 12.6 µM (active).
The value for `O=C(c1nnc(-c2ccc(Cl)cc2)o1)C1CCCC1` was 11.2 µM (active).
The result for `CC(C)=CCc1c(O)c(CC=C(C)C)c2occ(-c3ccc(O)cc3)c(=O)c2c1O` reads “inactive”; that for `O=C(Cn1c(=O)n(-c2ccc(F)cc2)c(=O)c2sc3ccccc3c21)NC1CCCC1`, “inactive”.
The value for `C=CCNC(=O)c1ccccc1SCc1c(C)noc1C` was “inactive”; that for `COC(=O)CC1Oc2ccccc2-n2cc(-c3ccccc3)nc21` (stereo not drawn) was “inactive”; that for `C(=Nc1ccc(/C=C/c2ccnc3ccccc23)cc1)c1cc2c3c(c1)CCCN3CCC2` was “inactive”.
Turning to `Clc1ccc(Cc2nnc(-c3cccs3)o2)cc1`, the Potency was 11.2 µM (active).
The result for `COc1ccc(C2NC(=O)N(C)C3=C2C(=O)N(c2ccc(C(=O)O)cc2)C3)cc1` (stereo not drawn) reads “inactive”; that for `COc1ccccc1Cn1c(CO)nc2ccccc21`, “inactive”; that for `ClC/C=C/C[n+]1ccccc1Cl`, “inactive”.
The value for `Cc1ccc(-n2nnnc2CNC(=O)c2ccccc2C)cc1C` was “inactive”; that for `CCCCC(CC)CNC(=O)C1CCN(S(=O)(=O)c2cccc3nsnc23)CC1` (stereo not drawn) was “inactive”.
The result for `Cc1ccc(NC(=O)c2cc3ccccc3o2)cc1` reads 12.6 µM (active); that for `COc1ccccc1NC(=O)Cn1cnc2ccc(S(=O)(=O)N3CCC(C)CC3)cc2c1=O`, “inactive”.
Regarding `Cc1cc(C)c(NC(=O)Cn2c(SCC(=O)NCc3ccccc3)nc3ccccc32)c(C)c1`, the Potency result is “inactive”.
The result for `C/C(=N/NC(=O)c1ccc(NC(=O)c2ccc(F)cc2)cc1)c1ccccc1` reads 12.6 µM (active); that for `C/C=C/NNC(=O)Cc1ccc(OC)cc1`, “inactive”.
The value for `CCNC(=O)c1sccc1-n1cccc1` was “inactive”; that for `COc1ccc(Cc2n[nH]c(=S)n2NC(=O)Nc2ccc(C)cc2)cc1` was 12.6 µM (active).
Consider `COc1ccc2c(c1OC)C(=O)N(c1ccc(O)cc1)C2`, for which the Potency is 4.47 µM (active).
The value for `C=CCNC(=O)c1ccc2nc(-c3ccco3)c(-c3ccco3)nc2c1` was “inactive”; that for `COc1ccc(-c2cc(-c3ccc(F)cc3)nc3c2COc2ccccc2-3)cc1` was “inactive”.
The value for `Cc1ccc(NC(=O)c2oc3ccccc3c2NC(=O)Cc2cccs2)cc1` was “inactive”.
The value for `Cc1cc(Nc2cccc(C(F)(F)F)c2)nc2ccc(NC(=O)c3ccc(=O)[nH]c3)cc12` was “inactive”; that for `CN(C)Cc1cn(-c2ccccc2)nc1-c1ccccc1` was “inactive”.
Turning to `COc1ccc(NC(=O)Cn2c(=O)cc(C)c3c(C)nn(-c4cccc(Cl)c4C)c32)cc1OC`, the Potency result is “inactive”.
The result for `COc1cc(OC)c(C(=O)NNC(=O)c2ccccc2-n2cccc2)cc1OC` reads “inactive”; that for `Cc1ccccc1CNC(=O)c1ccc(NC(=O)N2CCCCc3ccccc32)cc1`, “inactive”; that for `O=C(OCc1cc(=O)n2nc(C3CC3)sc2n1)c1ccccc1Cl`, “inactive”.
The value for `COc1ccccc1N1CCN(c2ncnc3onc(-c4ccc(F)cc4)c23)CC1` was “inactive”; that for `C/C(=N\NC(=O)c1ccc2ccccc2c1)c1cccnc1` was 10 µM (active).
Turning to `O=C(c1cnn2c1NC(=C1CC1)C=C2C(F)F)N1CCc2ccccc2C1`, the Potency result is “inactive”.
With `CCOc1ccc(CCNC(=O)c2cc3c(=O)n(C)c4ccccc4c3n2C)cc1`, the Potency result is “inactive”.
In the case of `Cn1cccc1C(=O)Nc1nccs1`, the Potency entry was “inactive”.
The value for `CNCCCOc1cc2nc(N3CCCN(C)CC3)nc(NC3CCN(C)CC3)c2cc1OC` was “inactive”; that for `C[C@H](NC(=O)NCCc1ccccc1)C(=O)O` was “inactive”.
The value for `COc1cccc(/C(C)=N/Nc2ncc(Cl)cc2Cl)c1` was 10 µM (active); that for `Cn1cccc1C(=O)OCC(=O)NCCc1ccccc1` was “inactive”; that for `COc1cc(-c2nnn(CC(=O)NCc3ccccc3)n2)cc(OC)c1OC` was “inactive”.
The value for `CCOc1ccc(NC(=O)c2ccc(NC(=O)COC(=O)c3ccc(NC(=O)CC#N)cc3)cc2)cc1` was 2.82 µM (active); that for `COC(=O)C1=C(c2ccccc2)c2ccccc2S(=O)(=O)N1CC(=O)Nc1ccccc1C(F)(F)F` was “inactive”; that for `CCc1ccccc1NC(=O)Cn1c(=O)n(CC2CCC(C(=O)NCCc3ccccc3)CC2)c(=O)c2ccccc21` (stereo not drawn) was “inactive”.
In the case of `CC(C)c1ccc(NC(=O)Cn2c3ncccc3c(=O)n2-c2ccccc2)cc1`, the Potency entry was “inactive”.
The result for `COc1ccc(-c2csc(Nc3cccc(C)n3)n2)cc1OC` reads 2.82 µM (active).
